Screens: PubChem, National Center for Advancing Translational Sciences (NCATS)
IL-1B inflam inh: inhibitors of inflammasome signaling (IL-1 beta secretion). THP-1 LPS/ATP IL-1B secretion, AlphaLISA, 16 h; stronger effect = lower value. activity change, % at 57.5 µM. hit rate 4.7% among 360,000. AID 743279; in the data active = activity change below about -50%; inconclusive = mostly about -30% to -49%
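Secreted IL-1B measured by AlphaLISA bead assay after 16 h compound exposure of THP-1 cells; compounds (final up to 57.5 uM) added 1 h before LPS (250 ng/mL) and ATP (1.25 mM) stimulation; lower signal means less secretion.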
uPA surface inh: inhibitors of cell surface uPA generation | cell surface uPA generation assay, qHTS | Potency, µM (doses to about 38.3 µM), without a hit: at the highest dose activity change, negative = inhibition, hits mostly inhibitors | hit rate 0.31% among 330,000 | AID 540303; active = well fitted inhibition curve with a large enough effect; inconclusive = small, poorly fitted or top-dose-only effect; inactive = no such curve, though single readings can be large or run the other way; tested in mouse RAW 264.7 cells; also: potency is read from the fitted curve at half-maximal effect; nearly all actives have a fitted effect of over 55% in size
HT1080 IDH1KD tx: HT-1080 IDH1 knockdown cell toxicity (counter line); HT-1080 IDH1 knockdown viability, ATP luminescence, 48 h; Potency, µM (titrated, usually from 46.1 µM), for the others: top-dose activity, negative = toxicity, actives largely listed as cytotoxic; hit rate 2% among 360,000;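 also: potency is read from the fitted curve at half-maximal effect; 0% = DMSO wells and -100% = cell-free medium wells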
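CellTiter-Glo luminescence after 48 h compound exposure at 37 degrees C of IDH1-knockdown HT-1080 cells in 5% FBS RPMI. %Activity scaled between DMSO wells and cell-free media wells, with curves fitted and assigned curve classes.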
HT1080-NT tox: kills 2HG-producing HT-1080-NT fibrosarcoma cells; HT-1080-NT fibrosarcoma viability, CellTiter-Glo ATP luminescence, 48 h; Potency, µM (highest dose often 46.1 µM), for inactives: at the highest dose activity, negative = less viability, actives largely listed as cytotoxic; hit rate 1.6% among 360,000;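 also: NT is the 2HG producing partner of a matched IDH1 knockdown line; potency is read from the fitted curve at half-maximal effect; 0% = DMSO-treated cells and -100% = media-only wells without cells; nearly all actives have a fitted effect of over 55% in size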
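Viability by CellTiter-Glo luminescence after 48 h compound exposure at 37C of HT-1080-NT cells (750/well, RPMI, 5% FBS). % activity scaled between DMSO wells and medium-only wells, then curve-fitted and categorized by curve class.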
DT40 TDP1 no CPT: qHTS for Inhibitors of human tyrosyl-DNA phosphodiesterase 1 (TDP1): qHTS in cells in absence of CPT; DT40 Tdp1-/- hTDP1 cells, no CPT, ATP luminescence, 48 h; Potency, µM (series often up to 46.2 µM), for inactives: at the highest dose activity change, negative = growth inhibition, hits mostly inhibitors; hit rate 15% among 420,000; AID 686978, 2013; also: potency is read from the fitted curve at half-maximal effect; nearly all actives have a fitted effect of over 55% in size
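Seeded 400 DT40-hTDP1 cells/well (vehicle DMSO, no 20 nM CPT); pinned compounds; ≥48 hr at 37 °C; CellTiter-Glo luminescence as viability measure.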
TDP1 cell CPT: growth inhibition of DT40 Tdp1-/-;hTDP1 cells with camptothecin (screen for TDP1 inhibitors). hit rate 12% among 420,000. Potency, µM (top dose mostly 46.2 µM), for the others: at the top dose activity change, negative = growth inhibition, usual class: inhibitors. AID 686979. chicken DT40 Tdp1-/-;hTDP1 cells + 20 nM CPT, ATP luminescence, 48 h; also: potency is read from the fitted curve at half-maximal effect; nearly all actives have a fitted effect of over 55% in size
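Cell growth measured by CellTiter-Glo luminescence after a minimum 48 h, 37 C compound exposure with 20 nM CPT in Tdp1-knockout DT40 cells stably expressing hTDP1, seeded 400/well; qHTS titration format.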
* marks the source's active call; other numbers are inactive results; u = inconclusive; x = no result shown; [ ] = dose if it differs, or a comment. Compounds with a hit are over-represented: about 19% of the library has one in this group of screens. Unless noted, calls follow the shape of the dose curve; as a rule, active = well fitted curve in the direction sought with a large enough effect; inconclusive = small, poorly fitted or top-dose-only effect, or another doubt; inactive = no such curve, though single readings can be large; an effect the other way counts as inactive or inconclusive. Unless noted, % is scaled to controls: 0 for no effect and ±100 for the full control effect.

SMILES | IL-1B inflam inh | uPA surface inh | HT1080 IDH1KD tx | HT1080-NT tox | DT40 TDP1 no CPT | TDP1 cell CPT
Cc1ccc(-c2cc(C(=O)Nc3cccc(S(=O)(=O)N(C)C)c3)c3ccccc3n2)o1 | -18 | 0% | -4% | -7% | 16µM* | u
Cc1ccc(S(=O)(=O)N2CCCC2CNC(=O)C(=O)NCCN2CCOCC2)cc1 (stereo not given) | 19 | -1% | 0% | 6% | -3% | -12%
CC(=O)c1ccc(N2C(=O)Nc3ccccc3S2(=O)=O)cc1 | x | x | x | x | u | -29%
CCOC(=O)c1cc(S(=O)(=O)Nc2cc(C)c(Cl)cc2OC)[nH]n1 | x | x | x | x | -20% | -29%
COc1ccc(-c2cc3ccccc3n2CC(O)CN2CCC(C)CC2)cc1 (stereo not given) | u | -15% | -2% | -1% | 23µM* | u
C[C@@H]1O[C@H](CCc2cccc(Cl)c2)CC2=C1C(=O)OC(C)(C)O2 | 7 | x | -15% | -10% | 2.9µM* | 1.6µM*
Cc1nc(SCC(=O)Nc2nc3ccccc3s2)c(C#N)c(C)c1C | 63 | u | u | -27% | u | u
COc1ccc(C2=C(c3ccccc3)OC(OC)c3cc(F)ccc32)cn1 (stereo not given) | -6 | x | -21% | -21% | u | -22%
CCC(CC)c1nnc(NC(=O)c2ccc3ccccc3n2)s1 | 4 | 1% | -23% | -18% | 11µM* | u
CCCCC1=CC2=C(c3ccco3)C(=O)C(C)(OC(=O)c3ccc(OC)cc3)C(=O)C2=CN1CCCCO (stereo not given) | -21 | 6% | 5% | -4% | u | u
Cc1nc(N2CCN(C(=O)c3ccco3)CC2)c2oc3ccccc3c2n1 | u | -8% | u | u | 21µM* | 15µM*
CC1CCCN(c2c([N+](=O)[O-])c(=O)oc3ccccc23)C1 (stereo not given) | -5 | x | 5% | 28% | u | 16µM*
CCCc1nc2nc(C)c(NS(=O)(=O)c3ccc(Cl)cc3)c(=O)n2[nH]1 | -3 | 3% | 5% | 2% | -21% | -25%
COc1cc(-c2nnc(COc3ccc4ccccc4c3)o2)cc(OC)c1OC | -19 | 4% | -3% | -16% | 26µM* | u
COCCNc1nc(Nc2ccc(C)cc2C)c2sc(-c3ccccc3)cc2n1 | -25 | x | u | u | 18µM* | 26µM*
CCOC(=O)C1=Nc2ccccc2C1=[N+]=[N-] | -71* | -9% | u | -25% | 7.3µM* | 4.6µM*
O=C(CCCCC(=O)NN=Cc1ccccc1O)NN=Cc1ccccc1O | 123 | -6% | 6.5µM* | u | 5.8µM* | 5.8µM*
Cc1cc(C)cc(Cn2cc(CN3CC(N(C)C)CS3(=O)=O)nn2)c1 (stereo not given) | 5 | x | 1% | 17% | -13% | 2%
CCCCCCCC/C=C\CCCCCCCC(=O)NCCO | 0 | 1% | 19% | 26% | u | u
N#Cc1ncn(C2OC(CO)C(O)C2O)c1N (stereo not given) | -6 | x | -2% | -1% | 5.8µM* | 5.8µM*
CCN(CC(=O)Nc1c(F)cccc1F)C(=O)c1ccc(OCc2c(C)noc2C)cc1 | 17 | 12% | 5% | 4% | 12% | -6%
CCOC(=O)N1CCc2c(sc(NCc3sccc3C)c2C(=O)Nc2cc(Cl)ccc2OC)C1 | x | x | x | x | u | -24%
O=C(CN1C(=O)CC(c2ccc(F)cc2)=Nc2ccccc21)NCc1ccccc1Cl | x | x | x | x | 26µM* | u
Cc1ccc(NC(=O)Cn2cc(C=O)c3ccccc32)cc1 | 65 | 5% | 0% | -15% | -24% | u
CCCN(CCC)CCNC(=O)Cn1cnc2sc(C)c(S(=O)(=O)N3CCN(c4ccccc4OC)CC3)c2c1=O | x | x | x | x | 15µM* | u
SMILES | IL-1B inflam inh | uPA surface inh | HT1080 IDH1KD tx | HT1080-NT tox | DT40 TDP1 no CPT | TDP1 cell CPT
Cc1ccc(S(=O)(=O)N2CCCCC2)cc1 | -1 | -8% | -1% | -2% | 2% | -1%
CN1CC=C2C(C#N)=C(N)C(C#N)(C#N)[C@H](c3cccs3)[C@H]2C1 | -9 | -2% | 11% | 1% | 15µM* | u
Cc1nn(C)c(C)c1CN(C)S(=O)(=O)c1ccc2ccccc2c1 | -14 | -9% | 2µM* | -13% | 1.3µM* | 2.2µM*
CN[C@@H]1[C@@H](O[C@H]2O[C@H](CO)[C@@H](N)[C@H](O)[C@H]2O)O[C@H]2C[C@@H](N)[C@@H](O[C@H]3[C@H](O)[C@@H](O)[C@H](N)C[C@@H]3N)O[C@@H]2[C@@H]1O | x | x | x | x | -4%[21.1 µM] | -5%[21.1 µM]
CN(C)CCCN1c2ccc3ccccc3c2Sc2cccc(Cl)c21 | -96* | 11% | u | -20% | u | u
CN1CCN(c2cccc3c2S(=O)(=O)N[C@@H](Cc2ccccc2)CO3)CC1 | -10 | x | 1% | -6% | u | u
COCCn1c(SCC(=O)c2c[nH]c3ccccc23)nnc1-c1ccncc1 | 33 | -6% | 0% | -7% | -3% | 15%
CCOC(=O)CN(Cc1ccccc1)S(=O)(=O)c1ccc(NC(C)=O)cc1 | 32 | x | u | 1% | -21% | -29%
CN(C)CCn1cnc2c(c1=N)C(c1ccccc1)c1ccc3ccccc3c1O2 (stereo not given) | -57* | -20% | -16% | -29% | u | 18µM*
CSc1ccc(-c2nc3cc(C)ccn3c2Nc2ccc(C)cc2)cc1 | x | x | x | x | u | -23%
CN1CCN(c2ccc(NC(=O)COc3ccccc3Cl)cc2)CC1 | u | -6% | -3% | 2% | 16µM* | 16µM*
COc1cc2ccccc2cc1C(=O)Nc1ccc(N2CCN(C)CC2)cc1 | -3 | -5% | u | u | u | u
CCc1ccc(NC(=O)C2CCN(c3nc(-c4ccc(OC)cc4)no3)CC2)cc1 | x | x | x | x | -4% | 0%
O=C(CN1C(=O)CCc2cc(S(=O)(=O)N3CCOCC3)ccc21)Nc1cccc(Cl)c1 | x | x | x | x | 4% | -28%
COc1cc(OC)c(NC(=O)Nc2ccccc2OCc2cc(=O)n3cc(C)ccc3n2)cc1Cl | x | x | x | x | 9.2µM* | 8.2µM*
